Screen size: about 100,000 compounds; about 770 (0.77%) were called active. This is one part of a sample in which actives are shown more often than they occur. No stated cut-off is given here; in the data, active means inhibition above about 50%; inactive means the rest.

This passage reports inhibition results from PubChem BioAssay AID372 (MTDP, 2006).

The test has as its target Gag-Pol polyprotein (Human immunodeficiency virus type 1 group M subtype B (isolate HXB2)) (UniProt P04585). In words: RNase H inhibition, HIV 1 Gag Pol polyprotein, FRET biochemical assay, screening (AID 372). Conditions: HIV-1 RT RNase H, FRET RNA/DNA substrate fluorescence; at 10 µM; hits give high values.
As to `COc1ccc(CN(CCC(c2ccccc2OC)C2CCOC(C)(C)C2)C(C)=O)cc1` (centres undefined), the inhibition (commonly the change of the read-out against control, counted positive when it falls) is 17% (inactive).
The result for `O=C(COc1ccccc1[N+](=O)[O-])N/N=C/c1cc(I)ccc1O` reads 5% (inactive); that for `COc1ccc(NC(=O)/C=C/c2ccc(C)o2)cc1`, 21% (inactive); that for `Cc1ccc(NC(=O)C(=O)N/N=C/c2cccc(Cl)c2)cc1`, 1% (inactive).
The result for `COc1cc(/C=N/n2cnnc2)ccc1OCCSc1ccc(C)cc1` reads 15% (inactive); that for `NC1=NC(=O)/C(=C/c2ccc(OC(=O)c3ccc(Cl)c(Cl)c3)cc2)S1`, 18% (inactive).
With `Cc1cccc(OCC(=O)Nc2ccccc2C(C)C)c1C`, the inhibition is 8% (inactive).
The result for `O=C1/C(=C\c2ccc(O)c(O)c2)SC(=S)N1c1cccc2ccccc12` reads 72% (active); that for `Cc1ccc(C(=O)NC(=S)Nc2cc(Cl)c(Cl)cc2Cl)cc1`, 40% (inactive).
The result for `C#CCSc1nncn1C(=O)/C=C/c1ccco1` reads 19% (inactive).
Consider `O=C(NC(=S)Nc1cc([N+](=O)[O-])ccc1Cl)c1cccc(Cl)c1`, for which the inhibition was 45% (inactive).
The result for `O=C(Nc1ccc(NC(=O)c2sc3ccccc3c2Cl)cc1)c1ccccc1` reads 53% (active); that for `O=C(Nc1ccc(F)cc1F)c1cnn2c1NC(c1cccs1)CC2C(F)(F)F` (centres undefined), 5% (inactive).
Regarding `Cc1ccc(-c2noc(-c3cccc(I)c3)n2)cc1`, the inhibition was 7% (inactive).
As to `O=[N+]([O-])c1ccc(N2CCOCC2)cc1Sc1cccc2cccnc12`, the inhibition is 24% (inactive).
The result for `O=C(Nc1ccc2oc(-c3ccccc3)nc2c1)c1ccc2c(c1)OCCO2` reads 11% (inactive); that for `CC1CCCN(C2=NC(=O)/C(=C\c3cccc(O)c3)S2)C1` (centres undefined), 12% (inactive); that for `CC1=C(C(=O)OC2CCCCCC2)C(c2ccccc2)NC(=O)N1` (centres undefined), 14% (inactive).
As to `COc1ccc(CN2CCN(Cc3ccccc3C(F)(F)F)CC2)cc1Br`, the inhibition was 4% (inactive).
The same measure for `Cc1cc(C)c(S(=O)(=O)NC(=O)C23CC4CC(CC(C4)C2)C3)c(C)c1`: 2% (inactive); for `CCOc1ccc(NC(=S)NC(=O)c2ccc(F)cc2)c([N+](=O)[O-])c1`: 7% (inactive); for `Cc1cccc(C)c1OCCOc1ccccc1/C=C1\SC(=S)N(C)C1=O`: 13% (inactive).
As to `CC1=NN(c2ccc(S(N)(=O)=O)cc2)C(=O)/C1=C\c1ccc(-c2cccc([N+](=O)[O-])c2)o1`, the inhibition is 57% (active).
The result for `CCOc1ccc2ccccc2c1/C=N/NC(=O)CN1CCOCC1` reads 9% (inactive); that for `O=C(NC(=S)Nc1ccc2oc(-c3ccccc3)nc2c1)c1ccccc1Cl`, 7% (inactive).
The same measure for `O=C(NC(=S)Nc1ccc2oc(-c3cccc(Cl)c3)nc2c1)c1ccc(F)cc1`: 18% (inactive).
`Cc1cc(-c2ccc(/C=C3/C(=O)NN(c4ccc(F)cc4)C3=O)o2)c([N+](=O)[O-])cc1C`: the inhibition was 5% (inactive).
The result for `O=C(/C=C/c1ccc(Cl)cc1)Nc1ccc(-c2nc3ccccc3o2)cc1` reads 52% (active).
The same measure for `COc1ccc(-c2noc(-c3cccc(I)c3)n2)cc1`: 22% (inactive); for `CCOC(=O)c1c(C)oc2ccc(N(C(=O)c3ccncc3)S(=O)(=O)c3ccc(C)cc3)cc12`: 62% (active); for `O=C(Nc1cc([N+](=O)[O-])ccc1F)c1ccc(-c2cc(Cl)ccc2Cl)o1`: 31% (inactive).
The result for `CCOC(=O)COc1ccc(C=O)cc1OCC` reads 0% (inactive).
On to `O=C1NC(=O)N(Cc2ccccc2)C(=O)/C1=C/c1ccc(-c2ccc([N+](=O)[O-])cc2)o1`, for which the inhibition was 63% (active).
The same measure for `CC(=O)c1ccc(N2CCN(C(=O)c3cc(F)c(F)cc3Cl)CC2)c(F)c1`: 7% (inactive); for `Cc1ccc(-c2nc3cc(NC(=S)NC(=O)c4cccs4)ccc3o2)cc1`: 7% (inactive).
The same measure for `O=C(Nc1ccccc1)Nc1nnc(Cc2ccc(Cl)c(Cl)c2)s1`: 16% (inactive); for `COc1ccc(-c2csc(/C(C#N)=C/c3ccc(O)cc3)n2)cc1OC`: 24% (inactive).
The same measure for `Cc1ccc(NCCCC(=O)N/N=C/c2cccs2)cc1`: 12% (inactive); for `COc1ccc2ccccc2c1/C=C1\SC(=Nc2cccc(Cl)c2C)NC1=O`: 35% (inactive); for `Cc1cc(C)c(C#N)c(SCC(=O)c2ccc(O)c(O)c2)n1`: 70% (active).
As for `Cc1cc(C)c(N/C=C(\C#N)c2nc(-c3ccc(Cl)cc3Cl)cs2)c(C)c1`, the inhibition was 27% (inactive).
With `O=C(Nc1ccc(-c2nc3ccccc3o2)cc1)c1ccc(-c2ccc([N+](=O)[O-])cc2)o1`, the inhibition is 48% (inactive).
The result for `CCOc1cc(C(=S)N2CCCCC2)cc(Br)c1O` reads 56% (active); that for `O=C(O)C1CN(S(=O)(=O)c2ccccc2)CCN1S(=O)(=O)c1ccccc1` (centres undefined), 8% (inactive).
The same measure for `O=C1/C(=C\c2ccc(O)cc2)SC(=S)N1c1ccc(Cl)cc1`: 36% (inactive); for `COc1ccc(/C=N/n2nnnc2N)cc1Br`: 30% (inactive); for `COc1cc2ccccc2cc1C(=O)Nc1sc2c(c1C(N)=O)CCCC2`: 59% (active).
As for `COc1ccc(C(=O)NC(=S)Nc2ccc(-c3nc4cc(C)ccc4o3)cc2)cc1Br`, the inhibition was 21% (inactive).
The result for `C=CCc1cccc2cc(C(=O)Nc3ccc(NC(C)=O)cc3)c(=O)oc12` reads 10% (inactive); that for `O=C(COc1ccc(/C=N/NS(=O)(=O)c2ccccc2)cc1)Nc1ccc(F)cc1`, 4% (inactive); that for `Cc1c(NC(=O)COc2ccc(Cl)cc2Cl)cccc1[N+](=O)[O-]`, 15% (inactive).
The same measure for `Cc1ccc([N+](=O)[O-])cc1/C=C1/C=C(c2ccccc2)OC1=O`: 57% (active).
As for `CCOC(=O)c1sc(N/N=C/c2ccccc2)nc1C`, the inhibition is 47% (inactive).
The same measure for `O=C(NC(=S)Nc1ccc(Cl)c(-c2nc3cc(Cl)ccc3o2)c1)c1ccc(F)cc1`: 53% (active); for `Cc1c(N2C(=O)S/C(=C\c3ccccc3)C2=O)c(=O)n(-c2ccccc2)n1C`: 0% (inactive); for `CCOC(=O)C1=NN(c2ccccc2)C(=O)/C1=C\c1ccc(F)cc1`: 0% (inactive).
The same measure for `COc1ccc(C(=O)Nc2ccc(Cc3ccncc3)cc2)cc1OC`: 6% (inactive); for `O=C1C2C3C=CC(CC3)C2C(=O)N1/N=C/c1ccc(I)o1` (centres undefined): 3% (inactive).
The result for `CCOc1ccc(Cc2c(O)n(-c3ccccc3)c(=S)[nH]c2=O)cc1` reads 18% (inactive).
For the compound `O=C1NN(c2ccc(Cl)cc2)C(=O)/C1=C\c1ccc(O)c(O)c1`, the inhibition was 57% (active).
The result for `CN(c1ccc(C(=O)Nc2cc(Cl)cc(Cl)c2)cc1)S(=O)(=O)c1ccccc1` reads 8% (inactive); that for `Cc1sc(NC(=O)C2C3C=CC(C3)C2C(=O)O)c(C(N)=O)c1C` (centres undefined), 6% (inactive).
The result for `O=c1[nH]c(=O)n(Cc2ccccc2)c(O)c1C=Nc1ccc(F)cc1` reads 22% (inactive).
The same measure for `Cn1ccnc1SCC(=O)n1c2c(c3ccccc31)CCCC2`: 0% (inactive); for `O=C(O)c1ccc(Oc2ccc3c(c2)C(=O)N(c2ccc([N+](=O)[O-])cc2)C3=O)cc1`: 3% (inactive); for `NC(=O)N=Nc1c(O)[nH]c2ccc(I)cc12`: 5% (inactive).
As to `Cc1ccc(NC(=O)CC2SC(=Nc3ccccc3)N(c3ccccc3)C2=O)cc1` (centres undefined), the inhibition was 5% (inactive).
On to `Cc1ccc(-c2nc3ccccc3s2)cc1NC(=O)COc1ccc(Cl)cc1`, for which the inhibition was 69% (active).
Consider `COc1ccc2c(c1)-c1c(ssc1=S)C(C)(C)N2C(=O)CN1C(=O)c2ccccc2C1=O`, for which the inhibition was 0% (inactive).
For the compound `C(=NN1CCN(c2ccccn2)CC1)c1cccc(OCc2ccccc2)c1`, the inhibition was 0% (inactive).
The result for `CCn1c2ccccc2c2cc(C=Nc3ccc(C)c(F)c3)ccc21` reads 0% (inactive).
The same measure for `O=C(N/N=C/c1ccc(F)cc1)c1ccc(Cl)c(Cl)c1`: 4% (inactive).
In the case of `O=C(c1cc(-c2ccccc2)nc2ccccc12)N1CCc2ccccc2C1`, the inhibition was 9% (inactive).
`C/C(=N/Nc1cc(-c2ccccc2)nc(-c2ccccc2)n1)c1ccc(O)cc1`: the inhibition was 4% (inactive).
On to `O=C(CSc1n[nH]c(-c2ccncc2)n1)c1ccc(O)cc1O`, for which the inhibition is 15% (inactive).
The same measure for `COc1cc(NC(=S)NC(=O)c2ccc(Cl)cc2)ccc1NC(=O)c1cc2ccccc2o1`: 54% (active); for `O=C(Nc1ccc(I)cc1)c1ccc([N+](=O)[O-])o1`: 0% (inactive); for `Cc1cccc(N2C(=O)/C(=C/C=C/c3ccco3)C(=O)NC2=S)c1`: 11% (inactive).
As for `CC(C)Cn1nc(-c2ccccc2)c2ccccc2c1=O`, the inhibition was 18% (inactive).
The result for `N=C1/C(=C/c2ccc(-c3ccccc3)o2)C(=O)N=C2SC(c3ccccc3)=NN12` reads 2% (inactive).
The result for `Cc1ccc(C(=O)NC(=S)Nc2ccc(-c3nc4ccccc4s3)cc2)cc1C` reads 35% (inactive); that for `Cc1ccc(NC(=O)/C=C/c2ccc(Cl)cc2)cc1`, 8% (inactive).
The result for `Cc1cc(C)c2c(=O)[nH]c(SCC(=O)c3ccc(Br)cc3)nc2n1` reads 20% (inactive); that for `CC(C)(C)c1cc(C(=O)NCC(=O)OCC(=O)c2ccccc2)cc(C(C)(C)C)c1`, 18% (inactive); that for `CCOc1ccc(C(=O)NCc2ccco2)cc1Br`, 5% (inactive).
Consider `COc1ccc(/C=C/C(=O)N2c3ccc(C)cc3-c3c(ssc3=S)C2(C)C)cc1`, for which the inhibition was 20% (inactive).
The same measure for `CCCc1cc2c(-c3ccccc3)cc(=O)oc2cc1OCC(=O)O`: 9% (inactive).
Take `O=C(Nc1nnc(Cc2ccccc2F)s1)Nc1ccc(Cl)cc1Cl`: the inhibition was 18% (inactive).
The same measure for `CCSCCOC(=O)C1=C(C)NC2=C(C(=O)CC(c3cccs3)C2)C1c1ccc(C)s1` (centres undefined): 11% (inactive); for `O=C1Nc2ccccc2NC1C1OC(c2ccccc2)=CC1=O` (centres undefined): 0% (inactive).
The result for `O=C1NC(=O)N(Cc2ccco2)C(=O)/C1=C\c1cn(Cc2cccc(F)c2)c2ccccc12` reads 57% (active); that for `Cc1ccc([N+](=O)[O-])cc1NC(=O)C1CC1`, 0% (inactive); that for `CC(C)C(NC(=O)CN(c1ccccc1F)S(C)(=O)=O)C(C)C`, 11% (inactive).
The same measure for `COc1ccc(/C=C2/C(=O)NC(=O)N(Cc3ccco3)C2=O)c2ccccc12`: 48% (inactive).
